Results reported in PubChem BioAssay.
For some assays here: Measured potencies and affinities stand elsewhere. The source made the active and inactive calls. Unless noted, no rule for the calls is given here.

Assays:
[1] = antimalarial activity against Dd2 strain (AID 2302;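 active = growth inhibition above 50% at the single 2 µM test dose, taken to imply half-maximal potency below 2 µM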;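 also: 0% = DMSO untreated growth and 100% = chloroquine plus artemisinin killed control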); settings: P. falciparum Dd2 in RBCs, LDH growth readout, 72 h; at 2 µM; stronger effect = higher value
[2] = HepG2 cytotoxicity, primary screen, cytotoxicity control for P. falciparum antimalarial project, cell-based, ATP luminescence (AID 2303;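 active = inhibition above 50%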;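 also: 0% = DMSO wells and 100% = digitonin-killed cells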); settings: HepG2 viability, 24-48 h, at 10 µM, stronger effect = higher value
[3] = molecular target: L-lactate dehydrogenase (Plasmodium falciparum (isolate CDC / Honduras)) (UniProt Q27743); assay: PfLDH activity inhibition – cell lysate, 3D7 strain, counter-screen for P. falciparum growth inhibition project (AID 2304);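 also: 0% = vehicle and 100% = reference inhibitor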; settings: P. falciparum 3D7 crude extract, LDH APAD/NBT absorbance; at 2 µM; stronger effect = higher value
[4] = inhibition of 3D7 malaria parasite growth – strain 3D7 (AID 2306);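 also: 0% = DMSO wells and 100% = chloroquine plus artemisinin control wells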; settings: P. falciparum 3D7 erythrocytic growth, LDH absorbance, 72 h; at 2 µM; stronger effect = higher value
[5] = molecular target: Calcium-dependent protein kinase 1 (Plasmodium falciparum (isolate 3D7)) (UniProt P62344); assay: PfCDPK1 kinase inhibitors, biochemical, TCAMS library (AID 1159585; cut-off not given, nearly all actives have IC50 up to about 0.98 µM;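 also: inhibitors leave more ATP so luminescence rises with inhibition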); settings: recombinant PfCDPK1, Kinase-Glo ATP depletion luminescence
[6] = molecular target: Plasmodium falciparum protein kinase 6 (PK6, PF3D7_1337100) (UniProt Q8IDW1); assay: PfPK6 kinase inhibitors, biochemical, TCAMS library (AID 1159586); settings: recombinant PfPK6, Kinase-Glo ATP depletion luminescence
[7] = molecular target: Protein kinase 7 (PK7), Plasmodium falciparum 3D7 (PF3D7_0213400) (UniProt Q7YTF7); assay: inhibition of Plasmodium PK7 catalytic activity – biochemical, TCAMS antimalarial set, Kinase-Glo luminescence (AID 1159587); settings: recombinant PfPK7, Kinase-Glo ATP depletion luminescence
[8] = molecular target: Calcium-dependent protein kinase 4 (Plasmodium falciparum (isolate 3D7)) (UniProt Q8IBS5); assay: PfCDPK4 kinase inhibitors, biochemical, TCAMS library (AID 1159588; cut-off not given, nearly all actives have IC50 up to about 0.91 µM); settings: recombinant PfCDPK4, Kinase-Glo ATP depletion luminescence
Calcium-dependent protein kinase 4 (Plasmodium falciparum (isolate 3D7)), sequence (Q8IBS5 whole entry, looked up): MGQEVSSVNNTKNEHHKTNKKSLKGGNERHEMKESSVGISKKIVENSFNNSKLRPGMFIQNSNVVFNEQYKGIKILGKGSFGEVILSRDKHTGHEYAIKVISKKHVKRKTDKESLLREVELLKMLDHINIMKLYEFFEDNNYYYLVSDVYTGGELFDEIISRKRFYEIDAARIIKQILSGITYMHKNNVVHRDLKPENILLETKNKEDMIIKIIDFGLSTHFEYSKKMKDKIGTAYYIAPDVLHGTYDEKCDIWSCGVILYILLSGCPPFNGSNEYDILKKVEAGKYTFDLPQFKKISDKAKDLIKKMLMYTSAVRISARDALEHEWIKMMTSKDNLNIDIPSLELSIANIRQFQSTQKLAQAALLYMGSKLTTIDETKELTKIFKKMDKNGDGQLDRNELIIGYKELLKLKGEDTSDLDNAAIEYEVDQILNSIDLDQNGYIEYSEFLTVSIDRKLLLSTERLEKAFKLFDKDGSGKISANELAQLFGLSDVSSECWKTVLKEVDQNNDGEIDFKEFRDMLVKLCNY

L-lactate dehydrogenase (Plasmodium falciparum (isolate CDC / Honduras)), sequence (Q27743 whole entry, looked up): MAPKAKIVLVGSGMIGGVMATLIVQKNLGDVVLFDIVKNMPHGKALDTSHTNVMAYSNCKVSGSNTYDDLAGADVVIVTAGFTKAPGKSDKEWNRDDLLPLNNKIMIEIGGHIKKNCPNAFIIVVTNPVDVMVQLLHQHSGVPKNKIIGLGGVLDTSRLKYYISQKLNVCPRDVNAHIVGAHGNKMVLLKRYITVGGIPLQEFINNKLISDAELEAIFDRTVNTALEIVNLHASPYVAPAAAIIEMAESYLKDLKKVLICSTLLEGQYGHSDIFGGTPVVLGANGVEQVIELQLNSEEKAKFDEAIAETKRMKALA
Protein kinase 7 (PK7), Plasmodium falciparum 3D7 (PF3D7_0213400), sequence (Q7YTF7 1-343): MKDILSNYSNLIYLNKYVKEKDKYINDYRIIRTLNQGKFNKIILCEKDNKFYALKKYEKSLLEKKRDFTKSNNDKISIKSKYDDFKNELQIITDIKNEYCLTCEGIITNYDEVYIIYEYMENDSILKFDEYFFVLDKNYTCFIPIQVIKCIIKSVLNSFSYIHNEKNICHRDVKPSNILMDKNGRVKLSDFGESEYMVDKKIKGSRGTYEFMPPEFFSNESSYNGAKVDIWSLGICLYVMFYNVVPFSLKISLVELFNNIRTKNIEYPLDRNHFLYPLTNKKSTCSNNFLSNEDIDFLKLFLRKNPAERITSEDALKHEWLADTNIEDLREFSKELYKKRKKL
Plasmodium falciparum protein kinase 6 (PK6, PF3D7_1337100), sequence (Q8IDW1 1-305): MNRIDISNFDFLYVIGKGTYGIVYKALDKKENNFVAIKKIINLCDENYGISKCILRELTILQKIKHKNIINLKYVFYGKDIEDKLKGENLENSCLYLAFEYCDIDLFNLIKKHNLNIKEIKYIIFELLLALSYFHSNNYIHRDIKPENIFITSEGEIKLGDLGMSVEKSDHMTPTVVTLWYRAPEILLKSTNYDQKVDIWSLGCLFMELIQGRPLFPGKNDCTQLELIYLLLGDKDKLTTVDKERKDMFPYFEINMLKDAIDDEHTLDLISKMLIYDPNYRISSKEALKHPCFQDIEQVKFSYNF
Calcium-dependent protein kinase 1 (Plasmodium falciparum (isolate 3D7)), sequence (P62344 whole entry, looked up): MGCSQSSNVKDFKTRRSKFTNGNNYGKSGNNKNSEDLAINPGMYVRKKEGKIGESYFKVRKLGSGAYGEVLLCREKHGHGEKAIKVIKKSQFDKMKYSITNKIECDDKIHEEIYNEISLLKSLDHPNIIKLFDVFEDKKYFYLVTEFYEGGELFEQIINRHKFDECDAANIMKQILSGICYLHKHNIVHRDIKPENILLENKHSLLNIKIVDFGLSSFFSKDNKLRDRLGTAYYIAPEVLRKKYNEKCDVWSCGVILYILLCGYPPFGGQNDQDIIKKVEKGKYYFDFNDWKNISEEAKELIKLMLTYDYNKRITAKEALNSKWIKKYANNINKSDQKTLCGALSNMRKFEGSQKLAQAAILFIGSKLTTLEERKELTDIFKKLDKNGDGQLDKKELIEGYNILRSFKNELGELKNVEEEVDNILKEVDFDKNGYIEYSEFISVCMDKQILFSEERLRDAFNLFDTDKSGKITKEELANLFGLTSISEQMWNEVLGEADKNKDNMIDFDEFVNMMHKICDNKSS

O=c1cnc2ccc(F)cc2n1CCN1CCC(NCc2cc(-c3ccccc3)cs2)CC1
inactive: growth inhibition [1] 14% | inhibition [2] -5% | inhibition [3] -2% | outcome [5] | outcome [6] | outcome [7] | outcome [8]
active: growth inhibition [4] 91%

Cc1cc(-c2cccc3c(NC(=O)N4CCc5cc6nccc(N7CCN8CCC[C@H]8C7)c6cc54)cccc23)cc(C)n1
active: growth inhibition [1] 100% | growth inhibition [4] 101%
inactive: inhibition [2] 12% | inhibition [3] 6% | outcome [5] | outcome [6] | outcome [7] | outcome [8]

O=C(Nc1ccc(Cn2nc(Cl)c(N3CCCNCC3)cc2=O)cc1)c1ccc(-c2ccccc2)cc1
inactive: growth inhibition [1] 35% | inhibition [3] 0% | outcome [5] | outcome [6] | outcome [7] | outcome [8]
active: inhibition [2] 93% | growth inhibition [4] 87%

COc1ccc(NC(=O)Nc2ccc(-c3ccccc3)cc2)cc1Cn1cnc(N2CCCNCC2)cc1=O
active: growth inhibition [4] 101%
inactive: growth inhibition [1] 38% | inhibition [2] 24% | inhibition [3] 8% | outcome [5] | outcome [6] | outcome [7] | outcome [8]

O=C(NCC1CCC(C(=O)NCCN2CCCCC2)CC1)c1ccc(O)c(-c2ccc(Cl)c(Cl)c2)c1 (stereo not given)
active: growth inhibition [4] 91%
inactive: growth inhibition [1] 22% | inhibition [2] -5% | inhibition [3] -1% | outcome [5] | outcome [6] | outcome [7] | outcome [8]

COc1cccc(CN2CCN(C(c3ccccc3)c3ccccc3)CC2)c1O
inactive: inhibition [2] 6% | inhibition [3] 2% | outcome [5] | outcome [6] | outcome [7] | outcome [8]
active: growth inhibition [1] 98% | growth inhibition [4] 99%

CSc1ccc(CN2CCC(CNC(=O)c3cc(-c4ccccc4F)cs3)C2)cc1 (stereo not given)
active: growth inhibition [4] 90%
inactive: growth inhibition [1] 13% | inhibition [2] 32% | inhibition [3] 2% | outcome [5] | outcome [6] | outcome [7] | outcome [8]

Cc1ccc2c(NN=CC=Cc3ccccc3)cc(C)nc2c1
inactive: growth inhibition [1] 13% | inhibition [2] 3% | inhibition [3] 6% | outcome [5] | outcome [6] | outcome [7] | outcome [8]
active: growth inhibition [4] 92%

COc1ccc(Nc2nccc(NCC(O)c3ccc(C(F)(F)F)cc3)n2)cc1 (stereo not given)
inactive: inhibition [2] 6% | inhibition [3] -1% | outcome [5] | outcome [6] | outcome [7] | outcome [8]
active: growth inhibition [1] 54% | growth inhibition [4] 98%

O=C(/C=C/c1ccc(Cl)c(Cl)c1)NCCCCCCN1CCCN(C(=O)Nc2ccc(F)c(F)c2)CC1
inactive: growth inhibition [1] 2% | inhibition [3] 4% | outcome [5] | outcome [6] | outcome [7] | outcome [8]
active: inhibition [2] 72% | growth inhibition [4] 89%

CCOc1cc(C(=O)Nc2ccc3nc(N(CC)CC)cc(C)c3c2)cc(OCC)c1OCC
inactive: growth inhibition [1] 9% | inhibition [2] 16% | inhibition [3] -2% | outcome [5] | outcome [6] | outcome [7] | outcome [8]
active: growth inhibition [4] 98%

O=[N+]([O-])c1ccc(Nc2nc(NN=Cc3ccc(-c4ccc([N+](=O)[O-])cc4)o3)nc(Nc3ccccc3)n2)cc1
active: growth inhibition [1] 74% | growth inhibition [4] 101%
inactive: inhibition [2] -9% | inhibition [3] -5% | outcome [5] | outcome [6] | outcome [7] | outcome [8]

Oc1ccc2nc(Nc3ccccc3)nc(NCCc3ccccc3)c2c1
inactive: inhibition [2] 20% | inhibition [3] -6% | outcome [5] | outcome [6] | outcome [7] | outcome [8]
active: growth inhibition [1] 100% | growth inhibition [4] 100%

c1ccc(Nc2nc(-c3ccccn3)cs2)nc1
inactive: inhibition [2] 45% | inhibition [3] 2% | outcome [5] | outcome [6] | outcome [7] | outcome [8]
active: growth inhibition [1] 93% | growth inhibition [4] 87%

CCc1c[nH]c2c(N3CCCS3(=O)=O)cc(C(=O)N[C@@H](Cc3ccccc3)[C@H](O)CNC3CCCCC3)cc12
active: growth inhibition [1] 89% | growth inhibition [4] 99%
inactive: inhibition [2] 6% | inhibition [3] -7% | outcome [5] | outcome [6] | outcome [7] | outcome [8]

CC1CCCCC1N(C)C1CCN(CCCNC(=O)C=Cc2ccc(Cl)cc2Cl)CC1 (stereo not given)
active: growth inhibition [1] 59% | inhibition [2] 53% | growth inhibition [4] 101%
inactive: inhibition [3] 4% | outcome [5] | outcome [6] | outcome [7] | outcome [8]

CC1CN(c2cc(=O)n(Cc3cccc(NC(=O)Nc4ccc(-c5ccccc5)cc4)c3)cn2)CC(C)N1 (stereo not given)
active: growth inhibition [1] 63% | growth inhibition [4] 101%
inactive: inhibition [2] 2% | inhibition [3] -2% | outcome [5] | outcome [6] | outcome [7] | outcome [8]

Nc1ccc(Nc2ccnc3ccc(C(F)(F)F)cc23)cc1O
active: growth inhibition [1] 59% | growth inhibition [4] 98%
inactive: inhibition [2] 1% | inhibition [3] 5% | outcome [5] | outcome [6] | outcome [7] | outcome [8]

O=C(/C=C/c1ccc(Cl)c(Cl)c1)NCCCCCN1CCC(NC(=O)Nc2ccc(OC(F)F)cc2)CC1
inactive: growth inhibition [1] 18% | inhibition [2] 33% | inhibition [3] 6% | outcome [5] | outcome [6] | outcome [7] | outcome [8]
active: growth inhibition [4] 101%

O=C(NCc1ccc(F)cc1)Nc1ccc(-c2cccc(-c3nc4ccc(F)cc4[nH]3)c2)cc1
active: growth inhibition [1] 99% | growth inhibition [4] 100%
inactive: inhibition [2] 31% | inhibition [3] -1% | outcome [5] | outcome [6] | outcome [7] | outcome [8]

CC(=O)NCCNc1nccc(N2CCc3ncnc(Nc4ccc(OCc5cccc(F)c5)c(Cl)c4)c3C2)n1
active: growth inhibition [1] 100% | growth inhibition [4] 100%
inactive: inhibition [2] 10% | inhibition [3] 5% | outcome [5] | outcome [6] | outcome [7] | outcome [8]

CCOc1ccc(-c2nonc2NC(=O)c2ccc(F)cc2)cc1OCC
active: growth inhibition [1] 99% | growth inhibition [4] 102%
inactive: inhibition [2] 36% | inhibition [3] 0% | outcome [5] | outcome [6] | outcome [7] | outcome [8]

Cc1nc(-c2ccncc2)sc1C(=O)Nc1ccc(Cl)cc1C(=O)Nc1ccc(Cl)cc1
active: growth inhibition [4] 98%
inactive: growth inhibition [1] 47% | inhibition [2] 2% | inhibition [3] -3% | outcome [5] | outcome [6] | outcome [7] | outcome [8]

COc1ccc(NC(=O)c2ccc(OCCCCCCCOc3ccc(C(=O)Nc4ccc(OC)c(N5CCN(C)CC5)c4)cc3)cc2)cc1N1CCN(C)CC1
inactive: inhibition [3] -5% | outcome [5] | outcome [6] | outcome [7] | outcome [8]
active: growth inhibition [1] 91% | inhibition [2] 98% | growth inhibition [4] 96%

O=C(Nc1cccc(-c2ccc(CN3CCC(O)CC3)cc2)c1)c1ccc(Cl)cc1
active: growth inhibition [4] 95%
inactive: growth inhibition [1] 8% | inhibition [2] 46% | inhibition [3] 4% | outcome [5] | outcome [6] | outcome [7] | outcome [8]

Nc1nc2ccc(S(=O)(=O)Nc3ccc(C(=O)N[C@@H](CCC(=O)O)C(=O)O)c(F)c3)cc2c(=O)[nH]1
active: growth inhibition [4] 97%
inactive: growth inhibition [1] 16% | inhibition [2] 37% | inhibition [3] 4% | outcome [5] | outcome [6] | outcome [7] | outcome [8]

COc1cccc(NC(=O)Cn2c(C)c(C#N)c3ccccc32)c1
active: growth inhibition [1] 100% | growth inhibition [4] 101%
inactive: inhibition [2] 16% | inhibition [3] 4% | outcome [5] | outcome [6] | outcome [7] | outcome [8]

COc1ccc(CNCc2ccc(-c3cccc(-c4nc5ccc(C(F)(F)F)cc5[nH]4)c3)cc2)cc1
inactive: inhibition [3] -8% | outcome [5] | outcome [6] | outcome [7] | outcome [8]
active: growth inhibition [1] 100% | inhibition [2] 59% | growth inhibition [4] 102%

CC(C)c1ccc(N2CCN(CCCCNC(=O)c3ccc(NC(=O)c4cc(Cl)cc(Cl)c4)cc3)CC2)cc1
inactive: inhibition [2] 12% | inhibition [3] 8% | outcome [5] | outcome [6] | outcome [7] | outcome [8]
active: growth inhibition [1] 86% | growth inhibition [4] 101%

C[C@@H]1CN(c2cnn(Cc3cccc(NC(=O)Nc4cccc(C(F)(F)F)c4)c3)c(=O)c2Cl)C[C@H](C)N1
inactive: inhibition [2] 19% | inhibition [3] -4% | outcome [5] | outcome [6] | outcome [7] | outcome [8]
active: growth inhibition [1] 74% | growth inhibition [4] 96%

O=C(Nc1ccc(-c2ccc(-c3nc4ccccc4[nH]3)s2)cc1)Nc1ccc(F)c(F)c1F
inactive: inhibition [3] 5% | outcome [5] | outcome [6] | outcome [7] | outcome [8]
active: growth inhibition [1] 97% | inhibition [2] 57% | growth inhibition [4] 99%

CS(=O)(=O)c1ccc(CCNCc2ccc(-c3cccc(-c4nc5ccccc5[nH]4)c3)cc2)cc1
inactive: inhibition [2] 40% | inhibition [3] -4% | outcome [5] | outcome [6] | outcome [7] | outcome [8]
active: growth inhibition [1] 99% | growth inhibition [4] 100%

Cc1nc(-c2cccc(Nc3nccc(NCC(O)c4ccccc4C(F)(F)F)n3)c2)cs1 (stereo not given)
inactive: inhibition [2] 48% | inhibition [3] 5% | outcome [5] | outcome [6] | outcome [7] | outcome [8]
active: growth inhibition [1] 50% | growth inhibition [4] 97%

COc1ccc2nccc([C@@H](O)CN3CCC(NC(=O)c4cccc(C(=O)c5ccccc5)c4)CC3)c2c1
active: growth inhibition [1] 99% | growth inhibition [4] 99%
inactive: inhibition [2] 13% | inhibition [3] 2% | outcome [5] | outcome [6] | outcome [7] | outcome [8]

O=C(/C=C/c1ccc(Cl)c(Cl)c1)NCCCCCN1CCCC(CNC(=O)Nc2ccc(C(F)(F)F)cc2)C1 (stereo not given)
inactive: growth inhibition [1] 7% | inhibition [2] 27% | inhibition [3] -9% | outcome [5] | outcome [6] | outcome [7] | outcome [8]
active: growth inhibition [4] 100%

CCCC(=O)c1cnc2cc(O)ccc2c1Nc1ccccc1C
active: growth inhibition [1] 93% | growth inhibition [4] 99%
inactive: inhibition [2] 14% | inhibition [3] -8% | outcome [5] | outcome [6] | outcome [7] | outcome [8]

CC(=O)N1N=C(c2ccc(Cl)cc2)Sc2c1nc(-c1ccccc1)n2C(C)=O
active: growth inhibition [1] 81% | growth inhibition [4] 105%
inactive: inhibition [2] -3% | inhibition [3] 3% | outcome [5] | outcome [6] | outcome [7] | outcome [8]

O=C(Nc1ccc2nc(-c3ccc4nc(NC(=O)C5CCCCC5)sc4c3)[nH]c2c1)C1CCCCC1
active: growth inhibition [1] 68% | inhibition [2] 84% | growth inhibition [4] 100%
inactive: inhibition [3] -9% | outcome [5] | outcome [6] | outcome [7] | outcome [8]

Cc1ccc(CCC(C)NCC(O)c2cccc(Cl)c2)cc1 (stereo not given)
active: growth inhibition [1] 97% | growth inhibition [4] 97%
inactive: inhibition [2] 2% | inhibition [3] -4% | outcome [5] | outcome [6] | outcome [7] | outcome [8]

COc1ccc(NC(=O)NC2CCN(c3ccnc4ccccc34)C2)cc1 (stereo not given)
active: growth inhibition [4] 94%
inactive: growth inhibition [1] -1% | inhibition [2] 3% | inhibition [3] 2% | outcome [5] | outcome [6] | outcome [7] | outcome [8]
